# Screening data as filed in PubChem.
# GDH-TPI counter: counter-screen for M. tuberculosis FBA inhibitors: GDH-TPI coupled enzymes | GDH-TPI coupled enzyme counterscreen, NADH absorbance | inhibition, % at 4.8 µM | hit rate 1.2% among 360,000 | AID 588335
# FBA Mtb inh: Mtb fructose-bisphosphate aldolase inhibition; P9WQA3; hit rate 2.3% among 360,000; AID 588726; purified M. tuberculosis FBA, fluorescence read-out; inhibition, % at 1 µM; in the data active = inhibition above about 27%
# Target sequence (P9WQA3 whole entry, looked up): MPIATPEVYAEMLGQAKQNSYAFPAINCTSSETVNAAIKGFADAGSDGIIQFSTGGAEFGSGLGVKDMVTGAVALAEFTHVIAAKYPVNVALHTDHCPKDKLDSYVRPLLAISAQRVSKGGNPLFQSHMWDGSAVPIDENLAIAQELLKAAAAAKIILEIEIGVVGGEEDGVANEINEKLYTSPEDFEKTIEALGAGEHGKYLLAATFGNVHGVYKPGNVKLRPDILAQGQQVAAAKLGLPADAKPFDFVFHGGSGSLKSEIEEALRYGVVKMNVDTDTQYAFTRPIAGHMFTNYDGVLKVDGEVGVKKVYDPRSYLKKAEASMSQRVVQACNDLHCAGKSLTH
# Mtb bLac sens: beta-lactam sensitization of Mtb H37Rv; M. tuberculosis H37Rv growth with meropenem, percent inhibition; inhibition, % at 25 µM; hit rate 0.27% among 330,000; call rule not given here;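 also: growth measured after seven days incubation then overnight dye step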
# MazF activator: MazEF (E. coli) toxin RNase activation. P0AE70. AID 504720. activation, % at 20 µM. hit rate 0.32% among 350,000. FAM/BHQ RNA-DNA oligo cleavage fluorescence, 5 h; in the data active = activation above about 50%
# Target sequence (P0AE70 whole entry, looked up): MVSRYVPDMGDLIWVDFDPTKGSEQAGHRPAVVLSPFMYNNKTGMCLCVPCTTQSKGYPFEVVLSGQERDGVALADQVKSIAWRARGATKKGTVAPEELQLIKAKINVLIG
# CCHF vOTU inh: blocks the CCHF virus ovarian tumor domain protease; AID 651958; hit rate 0.55% among 370,000; inhibition, % at 11.5 µM; CCHFV vOTU protease, Pep-AMC fluorescence
# A number is an active result; – = inactive; ? = inconclusive; · = no result shown; + = active, no number. Sampled rows, rich in hits. Any-hit rate of the full collection: about 4%. Rule as the data show it, unless noted: active = inhibition above about 30%; inactive = the rest.
SMILES,GDH-TPI counter,FBA Mtb inh,Mtb bLac sens,MazF activator,CCHF vOTU inh
CCCCN(CCO)c1ncnc2sc(-c3ccccc3)cc12,31.0,–,–,–,–
CN(Cc1cnc2nc(N)nc(N)c2n1)c1ccc(C(=O)NC(CCC(=O)O)C(=O)O)cc1C(F)(F)F (centres undefined),–,33.1,·,–,–
O=C(N/N=C/C=C/c1ccccc1)c1ccncc1,37,–,–,–,–
CCOc1ccccc1C(=O)Nc1ccc(C(=O)NCC2COc3ccccc3O2)cc1 (centres undefined),·,·,·,·,–
CC(=O)Nc1ccc(/C=N/Nc2nc3ccccc3[nH]2)cc1,38,–,–,–,–
COc1ccc(CNC(=O)COC(=O)c2cc(C)oc2C)cc1,–,–,·,–,–
NS(=O)(=O)c1ccc(N/N=C/C=C/c2ccccc2[N+](=O)[O-])cc1,–,–,–,–,–
O=C(N/N=C/c1cccs1)c1ccc(NC(=O)c2ccccc2Cl)cc1,33,–,–,–,–
C=CCn1c(O)c(N=NC(=S)Nc2ccc(OC)c(Cl)c2)c2ccccc21,46,–,–,–,–
Cc1cc(C)n2nc3nc4c(cc3c2n1)CCCC4,–,+,–,–,–
CC(=NN1CCN(c2ccccn2)CC1)c1ccccc1O,·,·,·,·,–
CCOCCC(=O)Nc1ccc2c(c1)c(=O)n(C)n2CC=C(C)C,–,+,·,·,–
CCc1cc(=O)oc2c(C)c(O)c(CN3CCCCC3)cc12,32,+,–,–,–
Cc1ccc2c(c1)C(CS(=O)(=O)NCC(C)C)NC2 (centres undefined),·,·,·,·,–
O=C1/C(=C/c2ccc3c(c2)OCO3)Oc2cc(OCC(=O)N3CCC[C@H]3C(=O)O)ccc21,–,–,–,–,·
CC1(C)OC(c2ccccc2)=C/C(=C\C=N\NC(=O)c2ccncc2)O1,33,–,–,–,–
CCOC(=O)Nc1ccc2c(COC(=O)C(NS(=O)(=O)c3ccc(Cl)cc3)C(C)O)cc(=O)oc2c1 (centres undefined),–,+,–,–,–
COc1cc(NC(=O)NC2CCCCN(Cc3cccc(Cl)c3)C2=O)cc(OC)c1 (centres undefined),·,·,·,·,–
CCOC(=O)N1CCN(C(=O)C[C@H]2C[C@@]3(C(=O)OC)C(=C[C@H](C(C)C)O[C@@H]3C3CC3)N(Cc3cccc4ccccc34)C2=O)CC1,·,·,·,·,–
O=S1(=O)c2ccc(N3CCC[C@H]3CO)cc2O[C@@H]2CCN1C2,·,·,·,·,–
CC(C)Oc1cccc(C(=O)NC(=S)Nc2ccc(N3CCN(C)CC3)cc2)c1,–,84.6,–,–,–
Cc1cc(C)c(S(=O)(=O)/N=C2/C=C(Sc3ncn[nH]3)C(=O)c3ccccc32)cc1C,–,–,–,–,118.1
CCOC(=O)[C@]12CCCCC/C=C\1N(CCc1ccc(Cl)cc1)C(=O)[C@H]2CC(=O)NCCc1ccccc1OC,·,·,·,·,–
COC(=O)C1=C(C)N(Cc2cccc(C(F)(F)F)c2)C(=NCc2ccccc2C(F)(F)F)NC1c1ccc(Cl)cc1 (centres undefined),·,·,·,·,–
N#Cc1c(-c2ccncc2)cc(-c2ccc(F)cc2)nc1N,–,125.4,?,–,–
SMILES,GDH-TPI counter,FBA Mtb inh,Mtb bLac sens,MazF activator,CCHF vOTU inh
O=C(CSc1nnnn1-c1ccccc1)c1ccc(O)cc1O,42,–,–,–,–
O=C(O)c1ccc(Nc2nc(-c3ccccc3)nc3ccccc23)cc1,46.6,–,–,–,–
CCN(CC)CCCNC(=O)c1cc2c(-c3ccc(Cl)cc3)nn(C)c2s1,–,–,–,–,–
CCC1CCCCN1CCCCOc1cccc(Cl)c1 (centres undefined),–,–,–,–,–
CNC(=S)N(C)CCc1cc2c(c(OC)c1C=C1C(=O)NC(=O)NC1=O)OCO2,37.9,–,–,–,–
CCCS(=O)(=O)c1c(S(=O)(=O)CCC)c2cc(-c3ccncc3)ccn2c1C(=O)OC,–,+,–,–,–
Cc1ccc(C(=O)Nc2ccc([N+](=O)[O-])cn2)o1,40.0,–,–,–,–
CCC(=O)Oc1ccc2oc(=O)cc(C)c2c1,–,–,–,–,–
C=CCn1c(-c2ccccc2)nc(=S)c2c1CCCC2,–,–,–,–,–
COC(=O)[C@H]1C[C@@]2(Oc3ccc(Br)cc3)c3ccccc3N(C(=O)OC(C)(C)C)[C@H]2N1C(=O)OC(C)(C)C,·,·,·,·,–
CC(C)c1cccc(-c2ccc3c(c2)S(=O)(=O)c2cccc(C(=O)NCc4ccco4)c2C3=O)c1,–,–,–,–,–
CCN(CC)S(=O)(=O)c1ccc(N/N=C(\C)c2ccncc2)nc1,38,–,–,–,–
CC(Oc1ccc2cc(-c3ccccc3)c(=O)oc2c1)C(=O)NCC1CCC(C(=O)O)CC1 (centres undefined),36,+,–,–,–
Cc1c(OCC(=O)Nc2cccnc2)ccc2c3c(c(=O)oc12)CCC3,–,–,–,–,–
Cc1noc(C)c1C(=O)Nc1nnc(-c2ccccc2)s1,34.7,–,–,–,–
CC(=O)NC(c1cccc(F)c1)c1nc(-c2ccc(C)c(C)c2)cs1 (centres undefined),–,–,·,·,–
COc1cc2cc(C(=O)N[C@@H](Cc3ccccc3)C(=O)O)n(C)c2c(OC)c1OC,–,–,–,–,–
O=C(OCc1cn(Cc2ccc(F)cc2)nn1)N1CCOCC1,·,·,·,·,–
C#CCNC(=O)C[C@H]1C[C@@]2(C(=O)OC)C(=C[C@H](C3CCCC3)O[C@@H]2C)N(CCc2ccc(OC)c(OC)c2)C1=O,·,·,·,·,–
COc1ccc(/C=C/C(=O)Nc2nc(N)n(-c3ccccc3)n2)cc1,33,–,–,–,–
COc1ccccc1/C=C\C(=O)NCC(=O)N/N=C/c1ccc(O)cc1O,36,–,–,–,–
CC1CN(c2ccc([N+](=O)[O-])c3cccnc23)CC(C)N1 (centres undefined),–,–,–,–,31.6
CNC(=O)C(=O)Nc1cc2c3c(c1)C(C)C(=O)N3CCC2 (centres undefined),–,–,–,–,–
CCCCc1cc(=O)oc2cc(OCC(=O)N[C@@H](Cc3ccccc3)C(=O)O)ccc12,–,–,–,–,–
CCNc1nc(Oc2ccc(F)cc2)cc(C(F)(F)F)n1,–,–,–,–,–
SMILES,GDH-TPI counter,FBA Mtb inh,Mtb bLac sens,MazF activator,CCHF vOTU inh
COc1ccc(OC)c(CCNC(=O)c2ccc3c(c2)N(Cc2ccc(F)cc2)CCS3)c1,–,–,–,–,·
COCc1cc(=O)n2[nH]c(-c3cccc(Br)c3)cc2n1,–,–,–,–,–
CN(C)c1ccc2c(=O)cc[nH]c2c1,·,+,·,·,–
COc1ccc2c(c1)CN1C(=O)N(Cc3ccc(F)cc3)S(=O)(=O)CC21 (centres undefined),·,·,·,·,–
COCCCn1c(=O)/c(=C/c2ccccc2OC(F)F)s/c1=C(\C#N)C(=O)NCCOC,–,–,·,72,–
CCOc1ccc(NC(=O)Nc2c(C)n(C)n(-c3ccccc3)c2=O)cc1,–,–,–,–,–
O=C(Cc1ccc(Br)cc1)N/N=C/c1ccc(-c2cccc(C(=O)O)c2)o1,62.5,–,–,–,–
O=C(CSc1nc(-c2ccco2)cc(C(F)(F)F)n1)NCCCN1CCOCC1,–,–,–,–,–
Cc1cccc(S(=O)(=O)Nc2nc3ccccc3nc2NCC2CCCO2)c1 (centres undefined),33.3,–,–,–,–
